Here are results for 26 molecules from PubChem BioAssay AID864 (The Scripps Research Institute Molecular Screening Center, 2007).

SMILES strings stand for the structures. The list shows a part of the results. Active and inactive are the calls of the source. Cut-off read from the data, not from the text of the source: active = activation above about 8.4%; inactive = the rest.

For the experiment, the target named is Galanin receptor type 2 (Homo sapiens) (UniProt O43603). In words: activators of human galanin receptor 2 – cell-based, confirmation (AID 864).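 Note: 0% = buffer-only vehicle wells and 100% = full reference agonist response.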 Particulars: GALR2-expressing cells, agonist activation; at 5.6 µM; hits give high values.
Chain of Galanin receptor type 2 (Homo sapiens) (O43603 whole entry, looked up): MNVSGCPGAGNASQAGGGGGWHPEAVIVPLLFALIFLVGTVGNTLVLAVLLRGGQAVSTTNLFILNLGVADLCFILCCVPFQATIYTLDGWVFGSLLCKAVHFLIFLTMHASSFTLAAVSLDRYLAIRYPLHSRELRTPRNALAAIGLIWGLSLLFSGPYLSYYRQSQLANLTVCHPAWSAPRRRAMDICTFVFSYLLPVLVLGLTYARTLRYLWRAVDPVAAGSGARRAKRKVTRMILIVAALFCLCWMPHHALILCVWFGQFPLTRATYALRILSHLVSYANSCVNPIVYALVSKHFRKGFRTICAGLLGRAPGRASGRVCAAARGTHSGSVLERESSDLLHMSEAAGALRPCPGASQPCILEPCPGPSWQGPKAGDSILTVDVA
With `Cn1c(=O)oc2cc(S(=O)(=O)N3CCC(C(=O)Nc4ccc(OC(F)(F)F)cc4)CC3)ccc21`, the activation was 1.24% (inactive).

Take `C=CCn1c(Oc2ccc(C(=O)OC)cc2)nc2c1c(=O)n(C)c(=O)n2C`: the activation was 0.25% (inactive).

Consider `COc1ccc(C(=O)CN2C(=O)NC(C)(c3ccc(C)cc3)C2=O)cc1OC` (stereo unspecified), for which the activation was -0.91% (inactive).

Turning to `CC1(C)CC(=O)C=C(NCCN2CCNCC2)C1`, the activation is -1.05% (inactive).

On to `Fc1ccc(N2N=C(c3cccs3)CC2c2ccco2)c(F)c1` (stereo unspecified), for which the activation was 1.22% (inactive).

In the case of `O=[N+]([O-])c1ccccc1SNc1ccccn1`, the activation was -0.89% (inactive).

Turning to `COC(=O)c1ccc(NC(=O)C(C)N2C(=O)c3ccccc3C2=O)cc1` (stereo unspecified), the activation is -0.71% (inactive).

In the case of `OC(COc1cccc2ccccc12)CN1CCN(c2ccccn2)CC1` (stereo unspecified), the activation was -0.28% (inactive).

Turning to `Cc1csc(NC(=O)c2ccc(-c3ccc(Cl)cc3Cl)o2)n1`, the activation was -0.78% (inactive).

For the molecule `CC(=O)Oc1ccc(C(C)=O)c2c1OCCO2`, the activation is -0.99% (inactive).

Regarding `O=C1COc2ccc(NC(=O)N3CCN(c4ccc(F)cc4)CC3)cc2N1`, the activation is -0.98% (inactive).

Regarding `COc1ccccc1N1N=C(c2cccs2)CC1c1ccccc1` (stereo unspecified), the activation is 6.34% (inactive).

Turning to `Cc1ccc(Cc2c(C)nc3nc(SCC(=O)NCCN4CCOCC4)nn3c2C)cc1`, the activation is -0.11% (inactive).

For the molecule `CCOc1ccc(C(O)Cn2c(=N)n(CCN3CCCCC3)c3ccccc32)cc1` (stereo unspecified), the activation is -0.63% (inactive).

As for `COc1ccc(Nc2oc(-c3ccccc3Cl)nc2C#N)cc1`, the activation is 2% (inactive).

On to `CC(=O)N(Cc1cccs1)C1CCOC(C)(C)C1` (stereo unspecified), for which the activation was -1% (inactive).

`CC/C(C)=N/Nc1nc2sc3c(c2c(=O)[nH]1)CC(C)(C)OC3`: the activation is -0.45% (inactive).

Turning to `CCCOc1ccc(C(=O)C(CCC(CNCC)C(=O)c2ccc(OCCC)cc2)CNCC)cc1` (stereo unspecified), the activation is 16% (active).

On to `O=c1oc2cc(O)ccc2cc1-c1ccc(F)cc1`, for which the activation is 2.23% (inactive).

Turning to `C=CCN(CC=C)S(=O)(=O)c1ccc(C(=O)Nc2nc3c(s2)CCc2ccccc2-3)cc1`, the activation is 2.82% (inactive).

On to `Cc1ccc(CCC(=O)Nc2ncc(Cc3cc(Cl)ccc3Cl)s2)o1`, for which the activation was 7.28% (inactive).

In the case of `CCOc1ccc2nc(Nc3nc4ccc(NC(C)=O)cc4s3)sc2c1`, the activation was 27.5% (active).

Consider `O=C(NC(=S)Nc1ccc(NC(=O)c2cccs2)cc1)c1ccc([N+](=O)[O-])cc1`, for which the activation is -0.89% (inactive).

In the case of `CCN(C(=O)CSc1ncn[nH]1)c1cccc2ccccc12`, the activation is -1.13% (inactive).

On to `COCCN(CCOC)S(=O)(=O)c1ccc(C(=O)Nc2nc3c(s2)CCc2ccccc2-3)cc1`, for which the activation was 5.93% (inactive).

As for `COc1cc(SC#N)ccc1N=Cc1c(C)[nH]n(-c2ccc(C)cc2)c1=O`, the activation is 7.97% (inactive).
